Experimental data published in PubChem BioAssay (NCATS).
Results filed as inconclusive are left out. Calls of active or inactive are those of the source. Calls come from the whole dose curve; as a rule, active = well fitted inhibition curve with a large enough effect; inconclusive = small, poorly fitted or top-dose-only effect; inactive = flat fitted curve, though single readings scatter.

Assays:
Experiment in all cases: qHTS profiling for inhibitors of Plasmodium falciparum proliferation (AID 504749); note: nearly all actives have a fitted effect of over 60% in size
Conditions in all cases: P. falciparum in erythrocytes, SYBR Green DNA, 72 h; series mostly up to 28.7 µM
3D7 = test system: 3D7
Procedure, shortened: (§1)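 Three-day growth assay of blood-stage parasites in erythrocytes (0.3% parasitemia, 2.5% hematocrit) at 37 C, 5% CO2, quantified by SYBR Green DNA staining after overnight detergent lysis.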

7G8 = test system: 7G8
Procedure, shortened: as §1

ATS95 = test system: ATS95
Procedure, shortened: as §1

CP185 = test system: CP185
Procedure, shortened: as §1

CP201 = test system: CP201
Procedure, shortened: as §1

CP237 = test system: CP237
Procedure, shortened: as §1

CP238 = test system: CP238
Procedure, shortened: as §1

CP262 = test system: CP262
Procedure, shortened: as §1

CP265 = test system: CP265
Procedure, shortened: as §1

CP268 = test system: CP268
Procedure, shortened: as §1

CP305 = test system: CP305
Procedure, shortened: as §1

CP335 = test system: CP335
Procedure, shortened: as §1

DIV30 = test system: DIV30
Procedure, shortened: as §1

Dd2 = test system: Dd2
Procedure, shortened: as §1

ECU = test system: ECU
Procedure, shortened: as §1

GB4 = test system: GB4
Procedure, shortened: as §1

HB3 = test system: HB3
Procedure, shortened: as §1

P94_40 = test system: P94_40
Procedure, shortened: as §1

PC26 = test system: PC26
Procedure, shortened: as §1

TAB109 = test system: TAB109
Procedure, shortened: as §1

Measured: Potency

Oc1ccc(/C=C\c2cc(O)cc(O)c2)cc1
inactive: all assays above
